Several values for one entry are separate records, joined by “and”; a condition that tells them apart may be missing. Equal values may be shown once. In all, about 16,000 compounds went through this assay and about 5,100 (32%) were called active. Inconclusive results (about 25%) are left out. The call rests on the fitted dose curve; in most records, active means well fitted curve in the direction sought with a large enough effect; inconclusive means small, poorly fitted or top-dose-only effect, or effect the other way; inactive means no such curve, though single readings can be large or run the other way. This is one part of the list.
Molecular target: Cytochrome P450 3A4 (Homo sapiens) (UniProt P08684)
Sequence (P08684 whole entry, looked up): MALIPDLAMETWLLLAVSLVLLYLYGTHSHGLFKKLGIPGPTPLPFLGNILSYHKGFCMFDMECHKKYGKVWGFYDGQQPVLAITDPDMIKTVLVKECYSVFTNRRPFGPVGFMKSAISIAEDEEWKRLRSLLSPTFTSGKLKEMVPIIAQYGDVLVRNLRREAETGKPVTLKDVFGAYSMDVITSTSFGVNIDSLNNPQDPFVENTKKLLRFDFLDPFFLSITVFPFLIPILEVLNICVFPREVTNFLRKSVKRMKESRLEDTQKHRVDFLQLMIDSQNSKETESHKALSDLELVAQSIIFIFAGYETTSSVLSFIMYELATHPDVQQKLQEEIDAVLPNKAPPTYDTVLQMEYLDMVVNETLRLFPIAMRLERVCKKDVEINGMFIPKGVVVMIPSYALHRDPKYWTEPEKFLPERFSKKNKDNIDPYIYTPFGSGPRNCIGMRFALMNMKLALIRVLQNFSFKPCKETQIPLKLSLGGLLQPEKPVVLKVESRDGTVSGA
Assay: Cytochrome panel assay with activity outcomes
Details: recombinant CYP, pro-luciferin dealkylation, luminescence, p450-cyp3a4; series mostly up to 57.1 µM
On the % scale 0 is the no-effect control and ±100 the full control effect.

AC50, active:
CCOc1ccc(NC(=O)CSc2nc(C)c3c(c2C#N)CCCC3)cc1 12.6 µM
CNc1ncnc2ccc(-c3ccccc3OC)cc12 20 µM
COC(=O)C1(C)C=C2C(=C(c3ccccc3)C(=O)C2C)CN1 (centres undefined) 10 µM
COc1ccc(CNc2nc(-c3ccc4c(c3)OCO4)nc3ccccc23)c(OC)c1 1.26 µM
O=C(OCCN1CCOCC1)C1(c2ccccc2)CCCCC1 3.16 µM and 1.58 µM
Cc1[nH]c(=O)c(C(=O)/C=C/c2ccccc2F)c2c1CCCC2 11.2 µM
CO/N=C\c1ccc(C(=O)N2[C@H](c3ccc(C)cc3)[C@@H](C)CC[C@H]2C(=O)OC)cc1 3.16 µM
N#C/C(=C\c1cc(Cl)cc(Cl)c1O)C(=O)NC1CCCCC1 15.8 µM
O=C(O)/C=C\C(=O)Nc1ccc2c(c1)C(=O)c1cc(F)ccc1-2 3.16 µM
CCc1ccccc1NC(=O)c1ccc(F)c(S(=O)(=O)N2CCC(C(N)=O)CC2)c1 15.8 µM
CCC(CC)C(=O)Nc1cccc(/C(C)=N\NC(=O)c2ccc(C)s2)c1 7.94 µM
COc1ccc(O[C@H]2C=C[C@@H](c3ccccc3)O[C@H]2COC(=O)CC/C(C)=N/O[C@@H]2O[C@H](COC(C)=O)[C@H](OC(C)=O)[C@H](OC(C)=O)[C@H]2OC(C)=O)cc1 5.01 µM
COc1ccc(CNc2nc(-c3c(C)noc3C)nc3ccccc23)c(OC)c1 2.51 µM
Cc1ccccc1-c1nc(NC2CC2)c2ccccc2n1 3.98 µM
CC(C(=O)NCc1ccc2c(c1)OCO2)N1c2cccc3cccc(c23)S1(=O)=O (centres undefined) 0.316 µM
FC(F)Sc1ccc(N=C2NN=C(c3ccc4c(c3)OCCO4)CS2)cc1 12.6 µM
COc1ccc2nc3c(c([Si](C)(C)C(C)(C)C)c2c1)Cn1c-3cccc1=O 1.58 µM
Cn1c(=O)cc(SCC(=O)NCCCN2CCOCC2)c2ccc(Cl)cc21 7.94 µM
COCCn1c(=O)c(-c2cc(F)cc(F)c2)nc2cnc(OC)nc21 15.8 µM
C/C(=N\NC(=O)CC1N=C(Cc2ccccc2)NNC1=O)c1ccc(Cl)cc1Cl (centres undefined) 1.26 µM
C[C@@H](C(=O)Nc1ccc2ccccc2c1)[C@H]1C[C@]1(C)[C@H](NS(=O)(=O)c1ccc(-c2ccccc2)cc1)c1ccccc1 10 µM
N#Cc1cccc(NC(=O)N2CCCC3(CCN(C(=O)c4cccc(F)c4)CC3)C2)c1 15.8 µM
COC(=O)C1(Cc2ccccc2)C2c3cc(C(=O)N4CCCC4)n(Cc4ccc(OC(F)(F)F)cc4)c3CC2CN1C(=O)c1ccccc1 (centres undefined) 3.16 µM
Cc1ccc(C(C(=O)NCc2ccco2)N(C(=O)CNC(=O)c2cccs2)c2ccc(C)cc2C)cc1 (centres undefined) 1 µM
COc1ccccc1CNc1ncncc1-c1ccccc1Cl 0.2 µM
Cc1ccccc1OC1C(=O)N(Cc2ccc3c(c2)OCO3)C1c1sccc1C (centres undefined) 0.794 µM
O=C(CCCCn1c(=S)[nH]c2ccsc2c1=O)NCc1ccco1 7.08 µM
O=C(c1cccc(F)c1)N1CCC[C@@]2(CCN(Cc3nccs3)C2)C1 7.94 µM
Cc1cccc(NC(=O)CCCN2C(=O)c3cccc4cccc(c34)C2=O)c1 2.24 µM
CCCNC(=O)OC[C@H]1O[C@@H](CCO/N=C2/[C@H]3O[C@@H]3[C@@H](O)[C@H]3[C@H]2CCn2c(=O)n(-c4ccccc4)c(=O)n23)C=C[C@@H]1Oc1ccc(OC)cc1 3.16 µM
COc1cccc(Cn2c(=O)c(-c3ccc(F)cc3)nc3cnc(N4CCNCC4)nc32)c1 15.8 µM
Cc1ccc(-c2cc(C(=O)NCc3ccco3)c3ccccc3n2)s1 10 µM
CCOc1ccc(-n2ccnc2SCC(=O)Nc2nnc(CC)s2)cc1 14.1 µM
CCOC(=O)c1c(NC(=O)CCCN2CCOCC2)sc2c1CC(C)(C)OC2 7.08 µM
Cc1ccc(C(=O)NCCNc2ccc(Cl)cc2[N+](=O)[O-])o1 6.31 µM
COC(=O)N[C@H](c1ccccc1)[C@@]1(C)C[C@@H]1[C@@H](C)C(=O)Nc1ccc2ccccc2c1 0.2 µM
COCC1C2CC[C@H]3C(OCc4ccc(OC)cc4)OC[C@]4(C)[C@H]3C2=C(CN4C(=O)OC(C)(C)C)[C@H](C)C1COC (some centres undefined) 1.58 µM

AC50, inactive:
NCCSSCCN
Cc1n[nH]c(=O)n1-c1cccc(C(F)(F)F)c1
CN(/C=C/C(=O)C(F)(F)F)Cc1ccccc1
Cc1ccc(CS(=O)(=O)CCC(=O)NCCCN2CCCC2=O)cc1
CC(=O)NC1(c2cccc(F)c2)CCN(CC(=O)NC(C)C)CC1
C[N+](C)(C)CCCCCNCC12CC3CC(CC(C3)C1)C2
O=c1c(-c2cc(F)cc(F)c2)nc2cnc(N3CCOCC3)nc2n1C1CC1
Cc1ccc(/C=C/C(=O)N2CC(C)CC(C)C2)o1 (centres undefined)
O=C(O)CN1CCN(Cc2ccccc2)C1=O
CCOC(=O)c1c(NC(=O)c2c(Br)cnn2C)c(C#N)nn1-c1ccccc1
CO[C@]1(NC(=O)C2SC(=C(C(N)=O)C(=O)O)S2)C(=O)N2C(C(=O)O)=C(CSc3nnnn3C)CS[C@H]21 (some centres undefined)
CC(=O)N1CCC(=O)N(C(C)C)c2ccccc21
CC(=O)Nc1ccc(S(=O)(=O)N=S(C)C)cc1
CCCN(CCC)CCNC(=O)C1CCCN(S(=O)(=O)c2ccc3c(c2)oc(=O)n3C)C1 (centres undefined)
Cc1cc(C)nc(NC(=O)c2cccc([N+](=O)[O-])c2C)n1
COCCN1CN=C(Nc2nc3ccccc3o2)NC1
O=C(Nc1c(C(=O)N2CCOCC2)cnn1-c1ccccc1)c1ccco1
COc1ccc(OC(=O)c2ccncc2)cc1
CCOC(=O)c1sc2nc3c(cc2c1N)COC(C(C)C)C3 (centres undefined)
CCOC(=O)c1nc(N)sc1C(=O)OCC
Cc1cc(=O)n2c3ccccc3n(CC(O)CN3CCCCC3)c2c1C#N (centres undefined)
COc1ccc2nccc(C(=O)O)c2c1
O=C(NCCN1CCN(Cc2ccccc2)CC1)C1CC(=O)N(C2CCCC2)C1 (centres undefined)
COc1nccc(-c2c(-c3ccc(F)cc3)ncn2C2CCC(O)CC2)n1 (centres undefined)
CN(Cc1ccco1)c1cc(-c2cccc(C#N)c2)ncn1
COc1ccc(-n2c(=S)[nH]c3cc(C(=O)NCCCN4CCCC4=O)ccc3c2=O)cc1
CCOC(=O)C(=Cc1ccc(F)cc1)C(=O)OCC
COCC(=O)N1CCC2(CC1)CN(C(=O)Nc1cccc(C#N)c1)C2
N#Cc1cc2nc(O)c(O)nc2cc1[N+](=O)[O-]
CCn1c(=O)[nH]c2ccccc21
C[n+]1ccc(/C=C/c2ccc(Br)cc2)cc1

activity, negative = inhibition, inactive:
NC(N)=NNC(=O)C(=O)O -1.33% [at 11.4 µM]
COCc1nnc(NC(=O)CSc2ccc(C)cc2)s1 -22.6% [at 11.4 µM]
CN(C)CCCN1c2ccc(O)cc2Sc2ccc(Cl)cc21 -18.1% [at 11.4 µM]
O=C(Cc1ccc(Br)cc1)OCC(=O)c1ccc2c(c1)OCCO2 -3.84% [at 2.29 µM]
c1ccc(CCNCc2ccco2)nc1 -15.3% [at 11.4 µM]
COc1ccc2c(c1[N+](=O)[O-])CCC/C2=N/OC(=O)c1cccc2ccccc12 0.913% [at 2.29 µM]
COc1ccc(/C=C(\C#N)C(N)=O)cc1OC -6.66% [at 11.4 µM]
Cc1cc(C(F)F)n2nc(C(=O)Nc3cccnc3Cl)nc2n1 2.46% [at 2.29 µM]
O=[N+]([O-])c1ccc(C2=Nn3c(nnc3-c3ccc(Cl)cc3)SC2)o1 -12.1% [at 11.4 µM]
CCN(CCO)C[C@H]1CCC[C@H]2CCCC[C@@H]21 -20% [at 11.4 µM]
Cc1ccc(S(=O)(=O)N=Nc2c(O)[nH]c3cc(O)c(C(=O)O)cc23)cc1 -1.68% [at 11.4 µM]
CC(C)(C)N1C(=O)[C@H]2[C@@H]3[C@H](O)C=CC(=O)[C@H]3CC[C@H]2C1=O -16.6% [at 11.4 µM]
O=C(O)CNCCc1ccccc1 -11.1% [at 11.4 µM]
Nc1nc(-c2ccccc2)c(-c2ccccc2)s1 -8.94% [at 2.29 µM]
CSc1ccc(NC(=O)Nc2cc(C)ccn2)cc1 -14.7% [at 11.4 µM]
CO[C@@H]1COC(=O)[C@H]2CCCN2C(=O)C/C=C\[C@@H](C)[C@H](OC)COC(=O)[C@H]2CCCN2C(=O)C/C=C\[C@H]1C -3.39% [at 11.4 µM]
CC(C)CSC[C@@H]1O[C@H](n2cnc3c(N)nccc32)[C@H](O)[C@@H]1O -25.4% [at 11.4 µM]
Cc1ccccc1C(=O)Nc1ccc(C(=O)NNC(=O)CCCOc2ccc(Cl)cc2Cl)cc1 -18.9% [at 2.29 µM]
FC(F)(F)c1cc(Sc2ccccc2)nc(-c2ccccn2)n1 22.3% [at 11.4 µM]
CO[C@H]1COC(=O)C/C=C\[C@@H](C)COC(=O)[C@H]2CCCN2C(=O)C/C=C\[C@H]1C -22.4% [at 11.4 µM]
O=[N+]([O-])c1ccc(CSCc2ccc(Cl)cc2)cc1 -19.8% [at 11.4 µM]

From PubChem BioAssay AID1851 (National Center for Advancing Translational Sciences (NCATS), 2009)
